Screens: PubChem, The Scripps Research Institute Molecular Screening Center
A selection: hits, their analogues and other compounds. The true share with any hit is near 2.2%.
M1 ag – activates human CHRM1 receptor. P11229. CHO-K1 hM1, Fluo-8 calcium fluorescence, agonist mode; 0% DMSO, 100% acetylcholine EC100. activation, % at 3 µM. actives 0.33% (n = 360,000). AID 588814;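 active = activation above the run's mean compound activation plus 3 SD, cut at about 16% in these data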;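 also: peak over basal fluorescence ratio within a 140 s kinetic read after compound addition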
Target sequence (P11229 whole entry, looked up): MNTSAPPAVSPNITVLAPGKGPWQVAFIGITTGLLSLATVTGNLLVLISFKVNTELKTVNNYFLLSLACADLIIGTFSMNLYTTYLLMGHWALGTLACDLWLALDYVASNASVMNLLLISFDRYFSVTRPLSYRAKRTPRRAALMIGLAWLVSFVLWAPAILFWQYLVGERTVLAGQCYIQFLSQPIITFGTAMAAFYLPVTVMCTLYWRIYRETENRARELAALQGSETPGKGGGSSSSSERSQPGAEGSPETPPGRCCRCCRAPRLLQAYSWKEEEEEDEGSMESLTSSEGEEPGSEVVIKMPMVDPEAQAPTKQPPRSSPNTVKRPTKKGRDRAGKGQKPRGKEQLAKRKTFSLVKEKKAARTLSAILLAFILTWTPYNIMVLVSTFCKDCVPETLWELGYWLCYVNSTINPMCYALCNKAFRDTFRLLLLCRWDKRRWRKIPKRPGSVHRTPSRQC
CHRM1 antagonist – blocks human M1 muscarinic receptor; P11229; CHO-K1 hM1, Fluo-8 calcium fluorescence, ACh EC80 antagonist; inhibition, % at 3 µM; actives 1.3% (n = 360,000);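 active = percent inhibition above its own plate's cutoff, namely the mean of that plate's compound wells plus 3 SD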;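 also: peak over basal fluorescence ratio during 140 s after agonist addition; 0% = ACh EC80 plus DMSO and 100% = DMSO alone without agonist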
M4 PAM – positive allosteric modulators of human muscarinic M4 receptor | P08173 | CHO-K1 hM4/Gqi5, Fluo-8 calcium fluorescence, ACh EC20; 0% = ACh EC20, 100% = maximal ACh | activation, % at 3 µM | actives 0.4% (n = 360,000) | AID 624126;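 active = activation above its plate's cutoff, the mean activation of sample wells plus 3 SD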
M4 ag – agonists of human muscarinic M4 receptor (CHRM4). P08173. CHO-K1 hM4/Gqi5, Fluo-8 calcium fluorescence; vehicle 0%, full acetylcholine response 100%. activation, % at 3 µM. actives 0.14% (n = 360,000);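 active = activation above the run mean over all test wells plus 3 SD, cut at about 32% in these data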;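 also: peak over basal fluorescence ratio per well then scaled between controls; 0% = DMSO wells and 100% = acetylcholine at EC100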
CHRM1 PAM – human CHRM1 positive allosteric modulation; CHO-K1 hM1, Fluo-8 calcium fluorescence, ACh EC20; 0% = ACh EC20, 100% = maximal ACh; activation, % at 3 µM; actives 0.088% (n = 360,000); in the data active = activation above about 19%, passing the limit was not always enough
CHRM4 antagonist – blocks acetylcholine activation of human M4 receptor; actives 0.73% (n = 360,000); inhibition, % at 3 µM; CHO-hM4 cells, ACh EC80, Fluo-8 calcium fluorescence; AID 624125;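 active = inhibition above its plate's cutoff, the mean inhibition of sample wells plus 3 SD, cut at about 27% in these data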;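 also: 0% = acetylcholine EC80 with DMSO and 100% = DMSO without agonist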
Numbers without * were called inactive.

SMILES	M1 ag	CHRM1 antagonist	M4 PAM	M4 ag	CHRM1 PAM	CHRM4 antagonist
CCOc1ccccc1CNC(c1ccccc1)c1ccccc1	-3.0	-2.0	-7.8	-1.7	-0.8	2.8
O=C(c1ccncc1)N1CCN(CCc2ccccc2)CC1	-5.7	-16.2	1.1	0.9	10.6	2.1
COc1ccc(-c2nc(N3CCCCCC3)sc2C(=O)c2ccccc2)cc1	-2.9	-7.8	-11.9	13.5	-3.0	33.1*
O=C(N/N=C/c1ccco1)c1cccc([N+](=O)[O-])c1	-2.0	-4.5	27.6*	1.4	8.1	0.6
O=C(NCc1ccco1)C(=O)NCC1OCCN1S(=O)(=O)c1cc(F)ccc1F (stereo not given)	16.3*	-1.6	-2.3	0.6	1.4	-1.3
CC1=C(SCc2ccccc2)C(=O)c2ccccc2C1=O	0.8	5.0	0.8	7.0	6.1	8.0
O=S(=O)(Nc1ccccn1)c1ccc(Br)cc1	-3.3	-4.6	0.8	-0.5	4.8	-7.5
CC(=O)c1cc2c(cc1NC(=O)C1CCC1)OCO2	-6.2	-10.2	23.6*	2.4	8.1	-0.8
O=C(NCC1CCCO1)[C@@H]1CSC2c3ccccc3C(=O)N21 (stereo not given in full)	-4.4	-10.3	5.3	1.7	0.9	2.6
CC(C)(O)C#Cc1ccc(CN2CCN(C3CCCCC3)C(CCO)C2)cc1 (stereo not given)	-10.7	25.2*	-10.4	1.0	-27.4	15.6
CC1CC(NC(=O)c2cc3c(=O)n4ccccc4nc3n2C)CC(C)(C)C1 (stereo not given)	-2.3	-9.6	-12.0	0.3	-0.4	-3.1
COCCn1c(C)cc(C(=O)COc2ccc(N(C)S(=O)(=O)c3ccc(C)cc3)cc2)c1C	-3.0	-6.1	0.6	7.9	8.0	-6.8
O=C(C[n+]1cc(-c2ccccc2)n2c1CCC2)c1cccs1	-15.5	3.1	-4.8	-0.1	-1.6	1.9
Cc1cc(C)cc(OCC(=O)N(C)CC(=O)Nc2ccc(Cl)c(C(F)(F)F)c2)c1	-4.3	5.8	2.0	2.2	0.6	2.8
COc1cccc(CNC(=O)c2ccc(S(=O)(=O)N3CCOCC3)cc2)c1	-4.3	-3.2	-2.5	5.3	8.6	-4.5
Cc1ccc(N2C(=O)CCSC23C(=O)Nc2ccccc23)cc1 (stereo not given)	-6.3	2.6	-17.8	0.6	-7.8	27.1*
CC(=O)Nc1ccc(NC(=O)C(C)OC(=O)/C(C#N)=C/c2ccc(N(C)C)cc2)cc1 (stereo not given)	10.3	28.0*	-3.5	6.6	3.7	1.2
Cc1onc(-c2c(Cl)cccc2Cl)c1C(=O)N1CCc2ccccc2C1	-6.3	40.7*	-16.1	-1.1	-23.1	32.0*
O=C(C[n+]1cc(-c2ccc(F)cc2)n2c1CCC2)N1c2ccccc2Sc2ccccc21	-7.4	95.7*	-16.9	1.0	-25.3	80.7*
COc1cccc(S(=O)(=O)Nc2cccc(C(=O)N3CCCC3)c2)c1	-2.2	5.1	-0.8	0.0	4.8	-2.2
Cc1ccccc1N(Cc1nnc2n1CCCCC2)C(=O)Nc1ccccc1	-3.6	-13.6	27.4*	0.4	0.4	-13.9
O=C(NCc1cccc(F)c1)c1cccc2c1C(=O)c1ccc(N3CCC(Cc4ccccc4)CC3)cc1S2(=O)=O	14.8	9.4	-2.2	11.9	-5.5	2.2
CN(C)CCCN1c2ccc(O)cc2Sc2ccc(Cl)cc21	-4.1	99.8*	-13.3	12.7	-30.7	44.4*
Cc1cccc(C(C)(C)C)c1OCCCCN1CCCC1	16.0*	-4.3	1.4	3.8	-2.6	1.1
Cc1nc(=O)c(-c2ccccc2)c(C)n1-c1ccc(O)c(C(=O)O)c1	1.8	-8.4	10.9	0.4	9.7	-3.9
SMILES	M1 ag	CHRM1 antagonist	M4 PAM	M4 ag	CHRM1 PAM	CHRM4 antagonist
CSc1cccc(CN2CCC(CO)(Cc3cccc(C(F)(F)F)c3)CC2)c1	-6.7	31.0*	-12.0	6.0	-17.4	10.8
OC(CN1CCCCC1)CN(c1ccccc1)c1ccccc1 (stereo not given)	-9.5	51.1*	-15.6	1.2	-25.2	5.4
COc1ccc(NC(=O)N2CCc3cc(OC)c(OC)cc3C2)cc1	1.7	-20.8	4.5	0.2	12.7	-4.0
Cc1cc(C(=O)CSc2nc3ccc(Cl)cc3[nH]2)c(C)n1CC1CCCO1 (stereo not given)	-0.4	19.1	-12.0	12.2	-5.0	30.5*
CC(=O)c1ccc(NC(=O)CSc2nnc(NC(=O)CN3CCOCC3)s2)cc1	-0.8	-27.5	-4.0	1.8	3.9	4.5
CCc1nc2ccc(C(=O)NCCOc3ccc(OC)cc3)cn2c1N(C)CCCc1ccccc1	-7.3	35.3*	-10.2	1.5	-18.4	15.7
O=C1COc2ccc(C(=O)COC(=O)CNC(=O)C3CCCCC3)cc2N1	-4.7	1.4	2.2	1.2	0.3	0.5
CCN(C(=O)COC(=O)Cc1c[nH]c2ccccc12)C1CCS(=O)(=O)C1 (stereo not given)	-2.1	2.6	19.1*	1.4	2.9	-19.0
O=C(Nc1ccc2cn[nH]c2c1)c1c(Cl)cccc1Cl	-4.2	-3.7	-0.1	0.8	4.5	-0.2
Cc1cnc(NC(=O)c2ccncc2)s1	-4.8	-11.2	1.9	0.3	8.5	-2.5
Cc1ccc(OCc2cc(C(=O)NCCc3cccnc3)no2)cc1C	-0.5	7.6	-4.4	9.3	-6.4	-2.0
Cc1ccc(NS(=O)(=O)c2ccc(C(=O)N3CC(C)CC(C)C3)cc2)cc1 (stereo not given)	60.5*	52.9*	-19.1	107.1*	-16.8	35.1*
CCN(CC(=O)Nc1c(F)cccc1F)C(=O)c1cc(-c2cccs2)nn1-c1ccccc1	-1.1	36.2*	-5.2	20.4	-16.9	15.8
O=C(NCCSCc1ccccc1)c1ccc(C2SCC(=O)N2Cc2ccccc2)cc1 (stereo not given)	-8.3	59.7*	-17.9	9.4	-34.2	34.5*
C[N+]1(C)CCC(=C2c3ccccc3CC(=O)c3sccc32)CC1	-6.0	94.6*	-28.7	0.3	-26.3	80.5*
COc1ccc(NC(=O)C(=O)NCCCO)cc1Cl	-4.2	-4.9	5.2	4.9	9.3	-4.7
Cc1c2cnn(-c3ccccc3)c(=O)c2c(C)n1CCCC(=O)N1CCN(C2CCCCC2)CC1	37.6*	29.5	-9.0	0.5	-11.1	2.8
COc1ccc(CC(=O)N[C@@H]2c3ccccc3CC[C@@H]2OCc2ccccc2)cc1	-5.3	-10.0	7.6	2.4	8.1	-10.9
CCCCN(C)CCNC(=O)CN1C(=O)CSc2ccc(S(=O)(=O)N3CCOCC3)cc21	-6.0	42.5*	2.8	0.5	-17.6	-0.5
